The source of these data is the supplement of paper PMC9446081.

The whole screen tested about 39,000 compounds, of which about 220 (0.56%) showed activity. Only a selection was taken, and actives are over-represented in it overall. A number with no mark means an inactive call.
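Also: Wild-type cells incubated without shaking, value is the mean of two biological replicates.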

This experiment relates to Escherichia coli K-12 BW25113. Nature of the experiment: relative growth (OD600 normalised to plate interquartile mean) (fraction); higher = less growth inhibition, active = 0.2 or less. The conditions noted are these: 50 µM; LB; incubation time: overnight (16-24 h).
As for `COC(=O)c1c(C)cc(OC(=O)c2c(C)cc(O)c(C=O)c2O)c(C)c1O`, the relative growth is 0.867.

`CN1CCN(c2c(F)cc3c(=O)c(C(=O)O)cn(CCF)c3c2F)CC1`: the relative growth was 0.0442 (active).

Consider `CCn1cc(C(=O)O)c(=O)c2cc(F)c(N3CCNC(C)C3)c(F)c21.Cl` (stereo unspecified), for which the relative growth was 0.0478 (active).

With `C[C@H]1CN([C@@H](C)CO)C(=O)Cc2cc(NC(=O)Cc3ccccc3)ccc2O[C@@H]1CN(C)S(=O)(=O)c1ccccc1`, the relative growth was 0.993.

With `C[C@@H]1CN([C@H](C)CO)C(=O)Cc2cc(NC(=O)Cc3cn(C)c4ccccc34)ccc2O[C@H]1CN(C)CC1CCCCC1`, the relative growth is 1.02.

`CCC(=O)Nc1ccc2ccccc2c1`: the relative growth was 0.842.

On to `Nc1nnc(-c2ccc([N+](=O)[O-])o2)o1`, for which the relative growth is 0.258.

As to `N[C@@H](C(=O)N[C@@H]1C(=O)N2C(C(=O)O)=C(Cl)CC[C@H]12)c1ccccc1`, the relative growth is 0.0311 (active).

In the case of `CC1=C(C(=O)O)N2C(=O)[C@@H](NC(=O)[C@H](N)c3ccc(O)cc3)[C@H]2SC1`, the relative growth was 1.06.

Take `NS(=O)(=O)c1ccc(O)c([N+](=O)[O-])c1`: the relative growth was 0.992.

As for `C[C@H](O)C#Cc1ccc2c(c1)O[C@H](CN(C)C(=O)Cc1ccccn1)[C@H](C)CN([C@@H](C)CO)S2(=O)=O`, the relative growth is 1.01.

`O=C(O)c1cn(C2CC2)c2cc(N3CCNCC3)c(F)cc2c1=O`: the relative growth was 0.0478 (active).

For the compound `C=CC1=C(C(=O)O)N2C(=O)[C@@H](NC(=O)/C(=N\OCC(=O)O)c3csc(N)n3)[C@H]2SC1`, the relative growth is 0.0479 (active).

Regarding `CC(=O)OCC1=C(C(=O)[O-])N2C(=O)C(NC(=O)CSc3ccncc3)C2SC1.[Na+]` (stereo unspecified), the relative growth was 0.797.

Consider `COc1ccc(NC(=O)N(C)C[C@H]2OCCCC[C@@H](C)Oc3ccc(NC(=O)c4ccccc4)cc3C(=O)N([C@@H](C)CO)C[C@H]2C)cc1`, for which the relative growth was 0.994.

With `COc1cccc(S(=O)(=O)Nc2ccc3c(c2)[C@@H]2C[C@@H](CC(=O)N4CCCCC4)O[C@@H](CO)[C@@H]2O3)c1`, the relative growth is 0.993.

Take `CNC1C(OC2OC(CO)C(N)C(O)C2O)OC2CC(N)C(OC3C(N)CC(N)C(O)C3O)OC2C1O.O=S(=O)(O)O` (stereo unspecified): the relative growth is 1.2.

In the case of `C[C@H](CO)N1C[C@H](C)[C@@H](CN(C)Cc2ccc3c(c2)OCO3)Oc2c(NC(=O)c3cnccn3)cccc2C1=O`, the relative growth was 0.969.

Turning to `CCN1CCN(C(=O)NC(C(=O)NC2C(=O)N3C(C(=O)O)=C(CSc4nnnn4C)CSC23)c2ccc(O)cc2)C(=O)C1=O` (stereo unspecified), the relative growth was 0.046 (active).

Turning to `C[C@H](CO)N1C[C@H](C)[C@H](CN(C)S(=O)(=O)c2ccc(Cl)cc2)Oc2ccc(NC(=O)CCCN(C)C)cc2C1=O`, the relative growth is 0.989.

Regarding `CN1C(=O)c2cc(NC(=O)c3cccs3)ccc2OC[C@@H]2O[C@H](CC(=O)NCCN3CCCCC3)CC[C@H]21`, the relative growth was 1.02.

Consider `O=C(NO)c1cn(-c2cccc(C(=O)N3CCC4(CC3)C(=O)NCN4c3ccccc3)c2)nn1`, for which the relative growth was 0.0368 (active).

Regarding `C[C@@H]1CN([C@H](C)CO)C(=O)c2cc(NC(=O)Nc3cccc4ccccc34)ccc2O[C@@H]1CN(C)C(=O)NC1CCCCC1`, the relative growth is 1.

For `CCN1CCN(C(=O)N[C@@H](C(=O)N[C@@H]2C(=O)N3[C@@H]2SC(C)(C)[C@@H]3C(=O)O)c2ccccc2)C(=O)C1=O`, the relative growth is 0.606.

Regarding `C[C@@H]1CCCCO[C@H](CN(C)S(=O)(=O)c2ccc(Cl)cc2)[C@@H](C)CN([C@H](C)CO)C(=O)c2cc(NC(=O)c3ccncc3)ccc2O1`, the relative growth is 1.01.

For `NC(=O)c1cc[n+](CC2=C(C(=O)[O-])N3C(=O)C(NC(=O)Cc4cccs4)C3SC2)cc1` (stereo unspecified), the relative growth was 0.634.

Turning to `COC(=O)C(=C1OC(=O)C(c2ccccc2)=C1O)c1ccccc1`, the relative growth was 0.951.

`Cc1ccc(S(=O)(=O)N(C)C[C@H]2Oc3c(NC(=O)c4ccncc4)cccc3C(=O)N([C@@H](C)CO)C[C@H]2C)cc1`: the relative growth was 1.01.

In the case of `C[C@H](CO)N1C[C@H](C)[C@H](CN(C)Cc2ccccc2)OCCCC[C@H](C)Oc2ccc(NC(=O)C3CCCCC3)cc2C1=O`, the relative growth is 1.01.

As to `CCCCCCCCCCCCCCCC[N+](C)(C)CCN(Cc1ccc(OC)cc1)c1ncccn1`, the relative growth was 0.555.

Regarding `C[C@@H]1CN([C@@H](C)CO)S(=O)(=O)c2ccc(C#CC(C)(C)O)cc2O[C@@H]1CN(C)Cc1ccccc1`, the relative growth is 1.

As to `C/C=C/c1ccc2c(c1)O[C@@H](CN(C)Cc1ccc(C(=O)O)cc1)[C@@H](C)CN([C@@H](C)CO)S2(=O)=O`, the relative growth is 1.02.

In the case of `O=C(NCC[C@@H]1CC[C@H](NS(=O)(=O)c2cccc(F)c2)[C@@H](CO)O1)C1CC1`, the relative growth is 0.987.

As to `CN1CCN(C(=O)C[C@@H]2CC[C@@H]3[C@H](COC[C@H](O)CN3C(=O)Nc3ccc4c(c3)OCO4)O2)CC1`, the relative growth was 0.974.

`NNC(=O)c1c(O)c2c([nH]c1=O)CCCC2`: the relative growth is 0.95.

As for `C=C(CC[C@@H](C)[C@H]1CC[C@@]2(C)C3=C(C[C@H](O)[C@]12C)[C@@]1(C)CC[C@@H](OC(=O)CC(=O)O)C(C)(C)[C@@H]1CC3)[C@@H](C)C(=O)O`, the relative growth is 0.89.

Turning to `Cc1cccc(NC(=O)Nc2ccc3c(c2)C(=O)N(C)[C@@H]2CC[C@@H](CC(=O)NCc4ccccc4Cl)O[C@@H]2CO3)c1`, the relative growth was 0.998.

For the compound `Cc1ccc(S(=O)(=O)N(C)C[C@H]2Oc3cc(C#Cc4ccncc4)ccc3S(=O)(=O)N([C@@H](C)CO)C[C@H]2C)cc1`, the relative growth was 1.04.

For the compound `C[C@@H]1CN([C@@H](C)CO)C(=O)c2cc(NC(=O)Nc3ccc(C(F)(F)F)cc3)ccc2O[C@H]1CN(C)C(=O)Nc1cccc2ccccc12`, the relative growth is 1.01.

As to `C=C1c2cccc(O)c2C(=O)C2=C(O)C3(O)C(=O)C(C(N)=O)=C(O)C(N(C)C)C3C(O)C12.Cl` (stereo unspecified), the relative growth is 0.0546 (active).

Regarding `O=C(C[C@H]1CC[C@@H](NC(=O)c2cccnc2)[C@H](CO)O1)NCCN1CCCCC1`, the relative growth is 1.

As to `CN1CCC[C@H]1CO`, the relative growth is 0.919.

In the case of `COc1ccc(S(=O)(=O)Nc2ccc3c(c2)C(=O)N([C@@H](C)CO)C[C@H](C)[C@@H](CN(C)S(=O)(=O)c2cn(C)cn2)OCCCC[C@H](C)O3)cc1`, the relative growth is 0.994.

As for `CCN1CCN(C(=O)NC(C(=O)NC2C(=O)N3C2SC(C)(C)C3C(=O)[O-])c2ccccc2)C(=O)C1=O.[Na+]` (stereo unspecified), the relative growth was 0.0465 (active).

For the compound `CO[C@@H]1CN(C)C(=O)c2cc(NC(=O)c3ccccc3)ccc2OC[C@@H](C)N(C(=O)CN(C)C)C[C@@H]1C`, the relative growth is 0.926.

In the case of `Cc1cc(=S)oc2ccccc12`, the relative growth was 0.943.

Take `COc1ccc(C(=O)Nc2ccc3c(c2)C(=O)N(C)[C@@H]2CC[C@H](CC(=O)NCC4CC4)O[C@@H]2CO3)cc1`: the relative growth is 0.982.

In the case of `C[C@H](CO)N1C[C@H](C)[C@H](CN(C)C(=O)Nc2ccc(C(F)(F)F)cc2)Oc2ccc(NC(=O)CCCCCC(=O)Nc3ccccc3N)cc2C1=O`, the relative growth is 0.925.

Consider `COC1(NC(=O)Cc2cccs2)C(=O)N2C(C(=O)[O-])=C(COC(N)=O)CSC21.[Na+]` (stereo unspecified), for which the relative growth is 0.0688 (active).

Take `Cc1ccc(S(=O)(=O)N(C)C[C@H]2OCCCC[C@H](C)Oc3ccc(NC(=O)Nc4ccccc4)cc3C(=O)N([C@H](C)CO)C[C@@H]2C)cc1`: the relative growth was 1.07.

Take `O=C(C[C@@H]1C[C@H]2c3cc(NC(=O)Nc4ccc(C(F)(F)F)cc4)ccc3O[C@H]2[C@H](CO)O1)NCc1ccc(Cl)cc1`: the relative growth is 0.984.

Consider `COc1ccc(NC(=O)N(C)C[C@@H]2OCCCC[C@H](C)Oc3ccc(NS(=O)(=O)c4cccs4)cc3C(=O)N([C@H](C)CO)C[C@H]2C)cc1`, for which the relative growth was 0.941.

Regarding `Cc1cc(C2CCCCC2)n(O)c(=O)c1.NCCO`, the relative growth was 0.0534 (active).

With `C[C@@H]1CCCCO[C@@H](CN(C)C(=O)Nc2ccc3c(c2)OCO3)[C@@H](C)CN([C@H](C)CO)C(=O)c2cc(NC(=O)Nc3ccc4c(c3)OCO4)ccc2O1`, the relative growth is 1.02.

Turning to `Cc1ccc(S(=O)(=O)Nc2ccc3c(c2)C(=O)N([C@@H](C)CO)C[C@@H](C)[C@H](CN(C)C(=O)CCC(F)(F)F)OCCCC[C@H](C)O3)cc1`, the relative growth was 0.979.

Take `Nc1nc(=O)c2nc(Br)n([C@@H]3O[C@@H]4COP(=O)(O)O[C@H]4[C@H]3O)c2[nH]1`: the relative growth was 1.03.

Take `Nc1ccccc1OCc1ccccc1`: the relative growth was 0.955.

Take `CC(=O)OCC1=C(C(=O)O)N2C(=O)[C@@H](NC(=O)CSc3ccncc3)[C@H]2SC1`: the relative growth was 1.05.

In the case of `COC[C@H](C)N1C[C@H](C)[C@@H](CN(C)Cc2ccc(Oc3ccccc3)cc2)Oc2c(NC(=O)c3ccncc3)cccc2C1=O`, the relative growth was 1.

As to `Nc1nc(C(=CCC(=O)O)C(=O)NC2C(=O)N3C(C(=O)O)=CCSC23)cs1` (stereo unspecified), the relative growth was 0.0485 (active).

For the compound `Cc1nnc(SCC2=C(C(=O)O)N3C(=O)[C@@H](N)[C@H]3SC2)s1`, the relative growth was 1.
